Source: the supplement of paper PMC3334620
Whole data set: some 33,000 sequences, median “E-score (-0.5 to 0.5)” near -0.016, cut for the highest 2% near 0.32. This is one part of a sample in which the highest values are shown more often than they occur.

These sequences were tested against T1, Stp1 (UniProt B3LFK1) (assay: PBM E-score (8-mer binding enrichment) (E-score (-0.5 to 0.5)); higher = stronger / more preferred TF binding). Settings: protein concentration: 200 nM; construct: GST-full length.
T1 sequence: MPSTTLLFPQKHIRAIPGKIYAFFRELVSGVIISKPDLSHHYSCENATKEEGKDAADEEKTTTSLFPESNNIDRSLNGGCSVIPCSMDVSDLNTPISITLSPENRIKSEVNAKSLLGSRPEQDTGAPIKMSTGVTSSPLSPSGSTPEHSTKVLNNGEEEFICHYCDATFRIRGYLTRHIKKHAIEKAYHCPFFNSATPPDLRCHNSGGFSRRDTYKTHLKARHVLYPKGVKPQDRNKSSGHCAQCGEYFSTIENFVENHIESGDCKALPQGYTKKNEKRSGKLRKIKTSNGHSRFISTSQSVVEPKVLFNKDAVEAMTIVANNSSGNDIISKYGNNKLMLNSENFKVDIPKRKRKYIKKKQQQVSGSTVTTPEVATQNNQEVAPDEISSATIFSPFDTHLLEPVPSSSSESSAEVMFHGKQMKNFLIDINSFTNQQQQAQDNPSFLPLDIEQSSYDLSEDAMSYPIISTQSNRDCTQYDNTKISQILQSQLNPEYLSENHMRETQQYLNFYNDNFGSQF
In short: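 PURExpress in vitro transcription/translation supplied GST-tagged yeast transcription factors, either full-length or DNA-binding domain. Applied at about 100-200 nM to universal all-10-mer Agilent arrays double-stranded by primer extension, the bound protein was detected with fluorescent anti-GST. E-scores, modified Wilcoxon-Mann-Whitney statistics, were given by the Universal PBM Analysis Suite to ungapped eight-base words pooled with their reverse complements after masliner normalisation.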

| Sequence | PBM E-score |
| --- | --- |
| CCAAACTA | -0.0843 |
| CCAACCTA | -0.175 |
| CCTAGCCA | -0.0258 |
| CCATGCCG | 0.336 |
| CCGGCAGG | -0.17 |
| ATCCGTAC | 0.28 |
| GCCTACAC | -0.0439 |
| CTAGAGTC | -0.33 |
| TCCCAGGA | -0.255 |
| CAAGGCGC | 0.4 |
| GGCCGCAC | 0.289 |
| GCCGTTCC | 0.432 |
| CGGCGCCG | 0.484 |
| ACGCGTCT | -0.112 |
| GCCGTCGA | 0.278 |
| AACCAAAG | 0.0816 |
| AGGGCGTG | -0.0356 |
| GCGATGCA | -0.156 |
| GTGCATAA | 0.183 |
| AGCCTGCG | -0.245 |
| AGCCAAAC | 0.00731 |
| CGGCGAAC | 0.317 |

| Sequence | PBM E-score |
| --- | --- |
| CACGGCCC | 0.337 |
| AAAGAAAT | 0.128 |
| TTGAACAA | 0.0506 |
| AATACGGG | -0.0327 |
| TACGGCAA | 0.449 |
| CCAGTGAA | -0.0703 |
| GAAACGGA | 0.132 |
| AGTACTTG | 0.142 |
| CACGCGGA | 0.294 |
| TATAAATA | 0.198 |
| CACTTAGC | 0.0853 |
| AGAGAGCA | -0.213 |
| CGCCTTTA | 0.129 |
| CAGGTTGA | -0.216 |
| ACGGCCGA | 0.191 |
| AGCGCTGA | -0.0259 |
| CCTACTGC | 0.107 |
| AACGGCTC | 0.407 |
| CAGGAGCC | -0.0638 |
| ATGGTTGC | -0.177 |
| AGTATATC | 0.0639 |
| CATGCCGG | 0.186 |

| Sequence | PBM E-score |
| --- | --- |
| AGTGCCTG | -0.0958 |
| CGCGGCAG | 0.378 |
| CACGGTCC | -0.109 |
| ACGCCGCG | 0.473 |
| CCCGCGCC | 0.297 |
| ACGGCAAG | 0.369 |
| AGCATCGA | -0.0592 |
| ACGGCGGA | 0.314 |
| AAGGCTCT | 0.21 |
| CCCGGCGC | 0.121 |
| ATCTTTAG | 0.0678 |
| GAGGTCAC | -0.123 |
| ACAAAGTG | -0.0329 |
| GGGGCAAC | -0.107 |
| CCTCCCAC | -0.132 |
| AGGTAGCG | -0.105 |
| CGCCGCAA | 0.421 |
| GCACGAAA | 0.326 |
| CACGTAGG | -0.104 |
| AATGCCGA | 0.303 |
| CGCATTAA | 0.144 |
| GTCAAATA | 0.0762 |

| Sequence | PBM E-score |
| --- | --- |
| AAAGGGAC | -0.055 |
| AGATCCTC | -0.251 |
| TGGCAAAA | 0.292 |
| AAGCGGCT | 0.354 |
| ACCTACAT | -0.177 |
| ACTTAGAA | 0.0195 |
| TGGACAAA | -0.0269 |
| ACACGGGC | 0.0838 |
| GCAAGGCA | 0.38 |
| ACGTGTTA | 0.116 |
| AAGCCTCA | -0.0215 |
| CTGGCGCA | -0.0136 |
| CTCGCGGC | 0.334 |
| AGGCACAA | 0.288 |
| GCGAGGCA | 0.439 |
| CAGAGCCA | -0.148 |
| TCTCGGCA | 0.045 |
| CAACGGAA | 0.123 |
| ACGGCCGC | 0.406 |
| CTTCTAAA | 0.168 |
